Assay outcomes from PubChem.
A selection: hits, their analogues and other compounds. The true share with any hit is near 1.1%.
rTrxR1 inhibitor: qHTS Assay for Inhibitors of Mammalian Selenoprotein Thioredoxin Reductase 1 (TrxR1): qHTS; Potency, µM (highest dose often 114 µM), usual class: inhibitors; 390,000 compounds, 1% hits; Thioredoxin reductase 1, cytoplasmic (Rattus norvegicus), O89049; AID 588453, 2011; recombinant rTrxR1, NADPH fluorescence consumption, selenite substrate; further: nearly all actives have a fitted effect of over 65% in size
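Rat TrxR1 (90 nM in the dispensed reagent) was pre-reduced with 400 uM NADPH for 5 min at room temperature, then incubated with compound for 15 min. After 400 uM selenite was added, NADPH fluorescence (Ex 340/Em 450 nm) was followed for 8 min.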
TrxR1 substrate: qHTS Assay for Substrates of Mammalian Selenoprotein Thioredoxin Reductase 1 (TrxR1): qHTS | purified TrxR1 substrate turnover, NADPH consumption readout | Potency, µM (doses to about 114 µM) | 390,000 compounds, 0.01% hits | AID 588456, 2011; further: nearly all actives have a fitted effect of over 50% in size
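Rat TrxR1, dispensed at 90 nM, was prereduced with 400 uM NADPH (final) for 5 min at ~22 deg C, then incubated with compound 15 min before 400 uM selenite. A first-read NADPH fluorescence drop versus no-compound background flagged substrates.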
miR-21 reporter: qHTS Assay for Modulators of miRNAs and/orActivators of miR-21; 340,000 tested, under 10 active; Potency, µM (top dose mostly 38.3 µM), actives largely listed as activators; AID 2288, 2010; HeLa miR-21 FLuc reporter, luciferase, 48 h;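 further: miR-21 action dims this reporter so a rising signal means less miR-21 action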
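Luminescence from a firefly luciferase reporter carrying a miR-21 binding site downstream, stably expressed under a CMV promoter in HeLa cells that make miR-21 endogenously, reports miRNA modulation after 48 h compound exposure up to approximately 40uM final.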
PINK1 modulator: A Quantitative High throughput Screen to Identify Chemical Modulators of PINK1 Expression | 410,000 compounds, 0.2% hits | Potency, µM (titrated, usually from 76.6 µM), actives largely listed as activators | PINK1 immunofluorescence, high-content cytometry, 24 h; active means well fitted activation curve with a large enough effect; inconclusive means small, poorly fitted or top-dose-only effect; cell line not stated here; further: nearly all actives have a fitted effect of over 65% in size
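Stable cell line treated 24 h with compounds at 5 concentrations (CCCP controls), then fixed and immunostained for PINK1 plus nuclear and cell stains; PINK1 immunofluorescence quantified by laser-scanning microplate cytometry.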
GALK inhibitor: qHTS Assay for Inhibitors of Human Galactokinase (GALK); Purified GALK, Kinase-Glo residual ATP luminescence; 270,000 compounds, 0.007% hits; P51570; Potency, µM (doses to about 57.5 µM), most hits filed as inhibitors
Target sequence (P51570 whole entry, looked up): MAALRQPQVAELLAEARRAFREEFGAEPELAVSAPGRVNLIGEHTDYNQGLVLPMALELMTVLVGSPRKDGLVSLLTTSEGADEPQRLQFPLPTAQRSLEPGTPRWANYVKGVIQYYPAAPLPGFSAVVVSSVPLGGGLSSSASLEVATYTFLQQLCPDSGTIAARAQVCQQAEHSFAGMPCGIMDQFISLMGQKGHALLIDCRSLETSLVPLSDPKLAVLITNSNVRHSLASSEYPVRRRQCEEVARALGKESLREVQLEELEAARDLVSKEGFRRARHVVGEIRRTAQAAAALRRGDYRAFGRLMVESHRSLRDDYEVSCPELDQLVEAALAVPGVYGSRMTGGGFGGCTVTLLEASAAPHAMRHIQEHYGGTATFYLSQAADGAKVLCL
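GALK at 5 nM final was combined with compound, 35 uM ATP and 100 uM galactose in HEPES pH8.0 with MgCl2 and DTT. The reaction ran one hour at room temperature before luminescent ATP detection.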
Of the large screens only hits and unclear results are named; the others gave an inactive call. Unless noted, the call rests on the fitted dose curve; in most records, active means well fitted curve in the direction sought with a large enough effect; inconclusive means small, poorly fitted or top-dose-only effect, or another doubt; inactive means no such curve, though single readings can be large; an effect the other way counts as inactive or inconclusive.

CC1=CC2/C=C(\C)CCC(O)C(O)/C=C/C(=O)C23C(=O)NC(CC(C)C)C3C1C (stereo not given)	rTrxR1 inhibitor 16µM, miR-21 reporter inconclusive
O=C1NC(=O)N(CCC2=CCCCC2)C(=O)/C1=C\c1cccs1	rTrxR1 inhibitor 7.1µM
CCOc1cccc(N2C(=O)/C(=C/c3ccco3)C(=O)NC2=S)c1	rTrxR1 inhibitor inconclusive
O=[N+]([O-])c1ccccc1CCl	rTrxR1 inhibitor 45µM (no result: miR-21 reporter, GALK inhibitor)
Cc1cc(/C=C/c2cccc3sc(C)[n+](CCCCI)c23)ccc1N(CCCl)CCCl	rTrxR1 inhibitor 16µM (no result: miR-21 reporter, GALK inhibitor)
NC(=O)C1=CN(C2OC(COP(=O)(O)OP(=O)(O)OC[C@H]3O[C@@H](n4cnc5c(N)ncnc54)[C@H](OP(=O)(O)O)[C@@H]3O)C(O)C2O)C=CC1 (stereo not given in full)	none (no result: miR-21 reporter, PINK1 modulator, GALK inhibitor)
CCCC12CN3CC(C)(CN(C1)C3c1c(C)[nH]c(=O)[nH]c1=O)C2=O (stereo not given)	none (no result: GALK inhibitor)
C/C(=N\NC(=O)c1ccccc1)c1c(O)n(Cc2ccccc2)c(=O)[nH]c1=O	none (no result: GALK inhibitor)
COc1ccc(-c2nc(CN3C(=O)CN=C(c4ccccc4)c4ccccc43)c(C)o2)cc1OC	none (no result: GALK inhibitor)
Cc1ccccc1C1CC(=O)Nc2ccc3ccccc3c21 (stereo not given)	miR-21 reporter inconclusive (no result: GALK inhibitor)
On1ccccc1=S	rTrxR1 inhibitor inconclusive, PINK1 modulator inconclusive (no result: miR-21 reporter, GALK inhibitor)
COc1ccc(N2C(=O)/C(=C/c3cccs3)C(=O)NC2=S)cc1	rTrxR1 inhibitor 7.9µM (no result: GALK inhibitor)
COc1cccc(N2C(=O)/C(=C/c3ccc(C)o3)C(=O)NC2=S)c1	rTrxR1 inhibitor 25µM (no result: GALK inhibitor)
COc1cc(=O)n2c(c1C(=O)N(C)Cc1nonc1C)CCN(C(=O)C1C(C)(C)C1(C)C)CC2	none (no result: rTrxR1 inhibitor, TrxR1 substrate, miR-21 reporter, GALK inhibitor)
COc1cc2nc(N3CCCN(C)CC3)nc(N(C)C3CCN(C)CC3)c2cc1OC	rTrxR1 inhibitor inconclusive (no result: miR-21 reporter, GALK inhibitor)
CN1CC[C@@]2(CCCN(C(=O)c3ccncc3)C2)C1	none (no result: rTrxR1 inhibitor, TrxR1 substrate, miR-21 reporter, GALK inhibitor)
C/C(=N\Nc1cccc2ccccc12)c1c(O)n(Cc2ccccc2)c(=O)[nH]c1=O	rTrxR1 inhibitor 45µM, miR-21 reporter inconclusive
C=CCN1C(=O)/C(=C/c2cccs2)C(=O)NC1=S	rTrxR1 inhibitor 10µM, miR-21 reporter inconclusive
Cc1nn(Cc2ccccc2)c(C)c1C=C1C(=O)NC(=O)NC1=O	rTrxR1 inhibitor 35µM
Cc1ccc(/C=C2\C(=O)NC(=S)N(c3ccc(F)cc3)C2=O)s1	rTrxR1 inhibitor 10µM
CN1C(=O)C(=Cc2ccccc2OS(=O)(=O)c2ccccc2)C(=O)N(C)C1=O	rTrxR1 inhibitor 28µM
CN1C(=O)C(=Cc2ccccc2OCc2ccccc2Cl)C(=O)N(C)C1=O	rTrxR1 inhibitor inconclusive, PINK1 modulator inconclusive
COc1ccccc1-n1c(O)c(/C=N/NC(=S)Nc2ccccc2)c(=O)[nH]c1=S	rTrxR1 inhibitor 10µM
COc1ccc(CCN)cc1O	none (no result: miR-21 reporter, GALK inhibitor)
Oc1ccc(-[n+]2c(-c3ccccc3)cc(-c3ccccc3)cc2-c2ccccc2)cc1	PINK1 modulator inconclusive (no result: miR-21 reporter, GALK inhibitor)
CCOC(=O)C1CCN(/C=C2/C(=O)NC(=S)N(c3ccccc3F)C2=O)CC1	none
CCN(CC)CCSc1nc2ccccc2c(=O)n1-c1ccc(Cl)cc1	none (no result: GALK inhibitor)
Cc1ccc(/C=C2\C(=O)NC(=S)N(c3ccccc3F)C2=O)s1	rTrxR1 inhibitor 13µM
O=C1NC(=S)N(c2ccccc2)C(=O)/C1=C/c1ccco1	rTrxR1 inhibitor 20µM
O=C1CCN(C(=O)Cc2ccccc2[N+](=O)[O-])CC1	none
NCCc1cc(O)c(O)cc1O	rTrxR1 inhibitor 56µM (no result: miR-21 reporter, GALK inhibitor)
COc1ccc(N2C(=O)/C(=C/c3ccc(N(C)C)o3)C(=O)NC2=S)cc1	rTrxR1 inhibitor inconclusive
COC(=O)[C@@H](Cc1ccccc1)N(Cc1ccccc1)S(=O)(=O)N(Cc1ccccc1)[C@H](Cc1ccccc1)C(=O)OC	none (no result: miR-21 reporter, GALK inhibitor)
COc1ccc(-[n+]2c(-c3ccccc3)cc(-c3ccccc3)cc2-c2ccccc2)cc1	PINK1 modulator 16µM (no result: miR-21 reporter, GALK inhibitor)
Cc1cc(/C=C/c2ccnc3ccccc23)ccc1N(CCCl)CCCl	none (no result: miR-21 reporter, GALK inhibitor)
